Experimental data published in PubChem BioAssay (NCI).
About 83,000 compounds went through this panel and 20% of them were active in at least one assay; those are over-represented in the sample as a whole.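 Treatment: one concentration, 48 hours, 96-well format. Scoring: percent growth, with anything below 10 considered active.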 Values without a mark were called inactive. Activity calls are given as the source filed them.

Each molecule was assayed on HCT-116 colon (assay: NCI-60 one-dose screen, 48 h (100 = growth as untreated, 0 = no growth, -100 = all killed)). Settings: 10 µM.
Procedure: Growth inhibition of the HCT-116 human tumor cell line is measured as a screen for anti-cancer activity. Cells are grown in 96 well plates and exposed to the test compound for 48 hours. Compounds are tested at a single concentration, which is 10^-5 M for most compounds. The reported endpoint is percent growth (GI% or GIPRCNT), where numbers from 0 - 100% represent growth inhibition, and numbers from -100% - 0 represent cell death. For example, a value of 40 represents 60% growth inhibition. A value of 0 means no net growth occurred over the course of the experiment. A value of -40 indicates 40% of cells at the beginning of the experiment died by the end of the experiment. A value of -100 means all cells are dead at the end of the experiment.
NCI-60 Human Tumor Cell Lines Screen was performed using the standard one-dose NCI protocol, which is described in more detail at https://dtp.cancer.gov/discovery_development/nci-60/default.htm.
Compounds with GIPRCNT values below 10 were considered active. Activity score was based on GIPRCNT using the following formula: […]
Score is 0 for GIPRCNT values of 100 or above, 50 for GIPRCNT values of 0, and 100 for GIPRCNT values of -100.
With COc1cc([C@@H]2c3cc4c(cc3C(Br)[C@H]3COC(=O)[C@H]23)OCO4)cc(OC)c1OC (stereo not given in full) the growth was -34.7% (active).
In the case of c1ccc(CNc2ncnc3scc(-c4cccs4)c23)nc1, the growth is reported as 66.5%.
In the case of CC(C)N(CCNc1nc(C(Cl)(Cl)Cl)nc2cc(Cl)ccc12)C(C)C, the growth is reported as -90.6% (active).
Molecule N=C1c2nc3n(c2C(=O)c2nc4n(c21)CCCC4)CCCC3 has a growth of 65.8%.
COc1ccc2c(c1)O/C(=C\c1ccc([N+](=O)[O-])s1)C2=O was tested, and the growth was -23.4% (active).
Work on Cc1c(Cl)cccc1NC(=O)c1sc2nc3c(cc2c1N)C(=O)CCC3 yielded a growth of 14.3%.
In the case of COc1ccc(-c2nc3sc(C4CC4)nn3c2/C=C2/C(=O)Nc3ccc(OC)cc32)cc1, the growth is reported as 66.3%.
Work on C(CCCC1=NCCO1)CCCC1=NCCO1 yielded a growth of 112%.
O=C(O)CN1C(=O)c2cccc3cccc(c23)C1=O gave a growth of 102%.
In the case of CCN1CCC2(CC1)OC(c1ccccc1)C(c1ccccc1)O2 (stereo not given), the growth is reported as 95.1%.
For O=[N+]([O-])c1ccc(Oc2cccnc2)c([N+](=O)[O-])c1, the growth was 8.43% (active).
In the case of COc1ccccc1CNCCN1C(=O)c2ccc3c4c(ccc(c24)C1=O)C(=O)N(CCNCc1ccccc1OC)C3=O, the growth is reported as -92.6% (active).
With CC1(C)OC2=C(CC1Br)C(=O)C(=O)c1ccccc12 (stereo not given) the growth was -57% (active).
COc1ccc(-c2cc(/C=C3\C(=O)Nc4ccc(OC)cc43)[nH]n2)cc1 gave a growth of 25.3%.
Work on CN(C)N=Nc1nn(C(=O)Nc2ccc(Cc3ccccc3)cc2)c2ccccc12 yielded a growth of 62.1%.
COc1cc(C)ccc1C(=O)c1ccc(C)cc1OC was tested, and the growth was 24.8%.
In the case of Cc1cn(C2CCCCO2)c(=O)nc1NO (stereo not given), the growth is reported as 111%.
With COc1ccc(-c2nc3sc(-c4ccc(OC)cc4)c(-c4ccc(OC)cc4)n3c2/C=C/c2ccc(C(C)C)cc2)cc1 the growth was 94.4%.
Work on COc1ccc(N2C(=O)C3c4[nH]c5ccc(OCc6ccccc6)cc5c4C4CCC(C(C)C)CC4C3C2=O)cc1 (stereo not given) yielded a growth of 109%.
O=C(Nc1cccc(-n2cc(-c3ccncc3)c(-c3cc(O)cc(Cl)c3)n2)c1)c1cc(C(F)(F)F)cc(C(F)(F)F)c1 was tested, and the growth was 24.5%.
For COc1cc(-c2cc(C(=O)N3CCN(C(=O)c4ccccc4NCc4ccco4)CC3)nc3cc(-c4ccccc4)nn23)cc(OC)c1OC, the growth was 20%.
CC(=O)N1C/C(=C/c2ccc(Cl)cc2)C(=O)/C(=C/c2ccc(Cl)cc2)C1 was tested, and the growth was -66.4% (active).
CC1(C)CCC(=NNC(N)=S)CC1 showed a growth of 94.6%.
With CCOC(=O)C1CCc2c(ccc3ccccc23)N1CCC#N (stereo not given) the growth was 96.4%.
Molecule CS(=O)(=O)Nc1cccc(-c2cc(-c3ccccc3Cl)c(C#N)c(N)n2)c1 has a growth of 21.8%.
Molecule O=C1ON=[N+](c2ccc(Cc3ccc([N+]4=NOC(=O)C4CN4CCOCC4)cc3)cc2)C1CN1CCOCC1 (stereo not given) has a growth of 63.7%.
In the case of COc1cc(Cl)cc(-c2nn(-c3cccc(NC(=O)c4ccc(Cl)c(Cl)c4)c3)cc2-c2ccncc2)c1, the growth is reported as 44.1%.
With COc1ccc2c(c1)[n+]([O-])c(C#N)c(NC(=O)c1ccco1)[n+]2[O-] the growth was 99.9%.
CCN(CC)CCNC(=O)c1ccc(NC(C)=O)cc1 showed a growth of 105%.
For N#Cc1ncc(-c2ccc(C(F)(F)F)cc2)c(NCc2cc(C(F)(F)F)cc(C(F)(F)F)c2)n1, the growth was 7.85% (active).
In the case of COc1ccc2c(c1)sc1nc(-c3ccccc3)c(-c3ccsc3)n12, the growth is reported as 30.8%.
In the case of N#Cc1cc(-c2cc3ccccc3o2)oc1N, the growth is reported as 8.05% (active).
COc1cc2cc3c(nc2cc1OC)CCN3Cc1ccc(NC(=O)Nc2ccc(F)cc2F)cc1 showed a growth of 81.3%.
With CN1CCCNc2c(c(=O)c2=O)NCCCN(C)CCCNc2c(c(=O)c2=O)NCCCN(C)CCCNc2c(c(=O)c2=O)NCCCN(C)CCCNc2c(c(=O)c2=O)NCCCN(C)CCCNc2c(c(=O)c2=O)NCCCN(C)CCCNc2c(c(=O)c2=O)NCCCN(C)CCCNc2c(c(=O)c2=O)NCCC1 the growth was 59.2%.
With CCC(=O)N1C/C(=C/c2ccc(OC)cc2)C(=O)/C(=C/c2ccc(OC)cc2)C1 the growth was -70.8% (active).
In the case of COc1cc(-c2cc(-c3cc4c([nH]c5ccccc54)c(-c4cc(OC)c(OC)c(OC)c4)n3)cc(-c3ccccc3)n2)cc(OC)c1OC, the growth is reported as 57%.
With CC1(C)Cc2c(sc3ncn4nc(-c5ccc(O)cc5)nc4c23)CO1 the growth was 81.7%.
In the case of CNc1ncc(-c2ccc(C(F)(F)F)cc2)c(NC2CCCCCC2)n1, the growth is reported as 56%.
For CCC1(C(C)C)NC(=O)NC1=O (stereo not given), the growth was 101%.
Cc1cs/c(=N\NC(=O)c2cc(-c3cc4ccccc4o3)nn2-c2ccccc2)n1-c1ccccc1 was tested, and the growth was 83%.
